# Experimental data as given in PubChem BioAssay.
# Activity calls are given as the source filed them. Unless noted, the rule behind the calls is not given here.
# Legend:
# [1] = tested on: Wnt5a (protein binding on small-molecule microarray); assay: small molecules binding Wnt5a protein – biophysical, small-molecule microarray, 635/667 nm fluorescence, primary screen (AID 1142); details: 635 nm fluorescence, higher = more signal;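 note: fluorescence read at 667 nm with signal to noise per printed feature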
# [2] = ATP-based viability of Huh7 replicon cells – cell-based, CellTiter-Glo luminescence, basal, 48 h, cytotoxicity control for HCV replication inhibitor project, primary screen (AID 1143); details: higher = more signal, called active from +8 up or from −8 down;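 note: Huh7 hepatoma cells carrying a hepatitis C replication reporter with no stimulus; test concentration not given here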
# [3] = Pseudomonas biofilm growth suppression – PAO1 strain, BacTiter-Glo luminescence, LB-PBS, primary screen (AID 1144); details: P. aeruginosa PAO1 biofilm, 12 h, higher = more signal
# [4] = basal CRE-LacZ reporter activity in PC12 – cell-based, unstimulated, primary screen (AID 1145); details: no forskolin, luminescence, 4.5 h, higher = more signal, called active from +8 up or from −8 down
# [5] = forskolin-driven CRE-LacZ activity in PC12 – cell-based, CRE-LacZ reporter, forskolin-stimulated, primary screen (AID 1146); details: luminescence, 4.5 h, higher = more signal, called active from +8 up or from −8 down;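 note: PC12 cells with 6xCRE LacZ reporter stimulated by forskolin 10 µM; beta-galactosidase reporter signal reflecting CREB driven transcription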
# [6] = biological target: Streptavidin (Streptomyces avidinii) (UniProt P22629); assay: compounds binding control protein streptavidin – biophysical, small-molecule microarray, 635/667 nm fluorescence, artefact control for SMM compound annotation, primary screen (AID 1147); details: higher = more signal;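 note: signal reflects streptavidin binding to arrayed compounds as a control protein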
# Streptavidin (Streptomyces avidinii), sequence (P22629 whole entry, looked up): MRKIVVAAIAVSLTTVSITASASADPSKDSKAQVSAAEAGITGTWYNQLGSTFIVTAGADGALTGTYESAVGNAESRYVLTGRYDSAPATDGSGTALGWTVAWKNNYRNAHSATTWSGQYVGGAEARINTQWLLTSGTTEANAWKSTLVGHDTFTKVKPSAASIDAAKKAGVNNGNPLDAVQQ
# [7] = probe aInhba binding on compound microarray – biochemical, small-molecule microarray, 635/667 nm fluorescence, primary screen (AID 1148); details: higher = more signal;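 note: score merges 667nm spot fluorescence with signal-to-noise for antibody binding to printed compounds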
# Torsin-1A (Homo sapiens) [8] = biological target: Torsin-1A (Homo sapiens) (UniProt O14656); assay: TOR1A wild-type binding on microarray – cell lysate, small-molecule microarray, lysate, 635/667 nm, primary screen (AID 1149); details: COS7 hTOR1A-WT lysate, 635 nm fluorescence, higher = more signal
# Torsin-1A (Homo sapiens), sequence (O14656 whole entry, looked up): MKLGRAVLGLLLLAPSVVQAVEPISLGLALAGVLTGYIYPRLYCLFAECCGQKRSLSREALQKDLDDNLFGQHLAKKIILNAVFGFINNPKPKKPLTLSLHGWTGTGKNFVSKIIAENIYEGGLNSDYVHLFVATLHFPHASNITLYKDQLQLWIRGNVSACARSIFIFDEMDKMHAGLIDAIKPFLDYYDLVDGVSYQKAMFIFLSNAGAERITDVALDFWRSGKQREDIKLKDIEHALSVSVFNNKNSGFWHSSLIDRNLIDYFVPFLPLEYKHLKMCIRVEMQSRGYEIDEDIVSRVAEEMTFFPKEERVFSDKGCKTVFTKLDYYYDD
# Torsin-1A (Homo sapiens) [9] = biological target: Torsin-1A (Homo sapiens) (UniProt O14656); assay: torsin A mutant lysate binding on microarrays – cell lysate, small-molecule microarray, COS7 lysate, 635/667 nm fluorescence, primary screen (AID 1150); details: COS7 hTOR1A mutant lysate, 635 nm fluorescence, higher = more signal;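 note: score pools 667 nm emission and signal to noise measuring lysate protein binding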
# [10] = tested on: Sonic hedgehog protein (Shh); assay: Sonic hedgehog microarray binding compounds – biochemical, small-molecule microarray, 635/667 nm fluorescence, primary screen (AID 1151); details: 635 nm fluorescence, higher = more signal;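 note: Shh protein binding to compounds spotted on small-molecule microarray slides; score combines spot fluorescence intensity with signal-to-noise across triplicate slides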
# [11] = optical density shifts of acrAB sulA E. coli – strain DRC41, OD650, 48 h, E. coli filamentation inducer project, primary screen (AID 1152); details: higher = more signal, called active from +8 up or from −8 down;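 note: E. coli MC1000 strain DRC41 lacking acrAB efflux pump and sulA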
# [12] = probe aLefty1 binding on compound microarray – biochemical, small-molecule microarray, 635/667 nm fluorescence, primary screen (AID 1153); details: higher = more signal;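 note: score merges spot fluorescence with signal-to-noise ratio from the scanned slide images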
# [13] = plasmodial surface anion channel blockers, osmotic lysis – cell-based, P. falciparum Indochina, OD700, 1 h, primary screen (AID 1154); details: P. falciparum Indochina infected RBC osmotic lysis, higher = more signal, called active from +8 up or from −8 down
# [14] = plasmodial surface anion channel blockers, osmotic lysis – cell-based, P. falciparum Indochina, OD700, 2 h, primary screen (AID 1155);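 note: lysis reports solute entry through the parasite surface anion channel PSAC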; details: P. falciparum Indochina infected erythrocytes, higher = more signal, called active from +8 up or from −8 down
# [15] = changes in parasitized red cell lysis, either direction – P. falciparum Indochina, OD700, 3 h, PSAC antagonist project, primary screen (AID 1156); details: P. falciparum-infected erythrocytes, osmotic lysis, higher = more signal, called active from +8 up or from −8 down
# [16] = plasmodial surface anion channel blockers, osmotic lysis – cell-based, P. falciparum Indochina, OD700, 18 h, primary screen (AID 1157); details: P. falciparum Indochina infected erythrocytes, osmotic lysis OD700, 18 h; higher = more signal, called active from +8 up or from −8 down
# [17] = S6 kinase pathway phospho-S6 level changes – cell-based, A549, cytoblot, luminescence, serum-stimulated, primary screen (AID 1158); details: 5 h, higher = more signal;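 note: serum-stimulated A549 lung adenocarcinoma cells; signal is phosphorylated S6 detected by cytoblot immunostaining with HRP secondary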
# [18] = biological target: NADPH oxidase 2 (Homo sapiens) (UniProt P04839); assay: compounds shifting NOX2 Amplex Red fluorescence – cell-based, HEK293-NOX2, PMA-stimulated, NOX inhibitor project, primary screen (AID 1159); details: 45 min, higher = more signal, called active from +8 up or from −8 down; note: test concentration not given here
# NADPH oxidase 2 (Homo sapiens), sequence (P04839 whole entry, looked up): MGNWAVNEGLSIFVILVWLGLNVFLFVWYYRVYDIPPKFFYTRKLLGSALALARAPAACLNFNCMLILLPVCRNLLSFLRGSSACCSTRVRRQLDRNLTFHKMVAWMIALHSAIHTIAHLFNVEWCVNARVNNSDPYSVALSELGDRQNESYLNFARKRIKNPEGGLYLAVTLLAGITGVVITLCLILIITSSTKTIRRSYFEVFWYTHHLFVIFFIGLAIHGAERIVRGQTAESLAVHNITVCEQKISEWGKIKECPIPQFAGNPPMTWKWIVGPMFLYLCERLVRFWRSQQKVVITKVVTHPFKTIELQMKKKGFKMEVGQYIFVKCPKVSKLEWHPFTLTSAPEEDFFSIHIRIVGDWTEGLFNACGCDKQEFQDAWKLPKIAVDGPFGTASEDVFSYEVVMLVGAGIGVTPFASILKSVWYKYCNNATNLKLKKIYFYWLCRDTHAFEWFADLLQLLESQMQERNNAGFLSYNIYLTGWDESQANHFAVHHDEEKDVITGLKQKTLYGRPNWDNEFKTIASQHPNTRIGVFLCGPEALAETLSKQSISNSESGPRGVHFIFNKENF
# [19] = biological target: NADPH oxidase 4 (Homo sapiens) (UniProt Q9NPH5); assay: compounds shifting NOX4 Amplex Red fluorescence – cell-based, HEK293-NOX4, tetracycline-induced, NOX inhibitor project, primary screen (AID 1160); details: HEK293-NOX4, Amplex Red H2O2 fluorescence, 45 min; higher = more signal, called active from +8 up or from −8 down
# NADPH oxidase 4 (Homo sapiens), sequence (Q9NPH5 whole entry, looked up): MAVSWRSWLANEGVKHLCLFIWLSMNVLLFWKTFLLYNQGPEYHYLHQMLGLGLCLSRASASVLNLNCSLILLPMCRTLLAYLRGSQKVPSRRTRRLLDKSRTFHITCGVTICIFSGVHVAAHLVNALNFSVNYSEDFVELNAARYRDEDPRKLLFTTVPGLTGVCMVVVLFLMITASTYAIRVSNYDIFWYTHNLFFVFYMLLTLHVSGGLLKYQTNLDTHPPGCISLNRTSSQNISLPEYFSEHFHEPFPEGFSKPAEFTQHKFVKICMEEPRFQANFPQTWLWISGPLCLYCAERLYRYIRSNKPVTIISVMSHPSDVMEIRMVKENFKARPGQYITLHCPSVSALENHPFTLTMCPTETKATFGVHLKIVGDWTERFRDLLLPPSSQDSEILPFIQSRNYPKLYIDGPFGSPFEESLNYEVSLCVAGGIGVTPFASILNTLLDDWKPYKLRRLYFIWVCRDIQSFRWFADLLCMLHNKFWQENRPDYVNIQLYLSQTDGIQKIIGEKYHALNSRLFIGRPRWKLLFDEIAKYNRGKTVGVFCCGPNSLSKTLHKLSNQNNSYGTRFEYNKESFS
# [20] = biological target: NADPH oxidase 5 (Homo sapiens) (UniProt Q96PH1); assay: compounds shifting NOX5 Amplex Red fluorescence – cell-based, HEK293-NOX5, NOX inhibitor project, primary screen (AID 1161); details: HEK293-NOX5, ionomycin, 45 min, higher = more signal
# NADPH oxidase 5 (Homo sapiens), sequence (Q96PH1 whole entry, looked up): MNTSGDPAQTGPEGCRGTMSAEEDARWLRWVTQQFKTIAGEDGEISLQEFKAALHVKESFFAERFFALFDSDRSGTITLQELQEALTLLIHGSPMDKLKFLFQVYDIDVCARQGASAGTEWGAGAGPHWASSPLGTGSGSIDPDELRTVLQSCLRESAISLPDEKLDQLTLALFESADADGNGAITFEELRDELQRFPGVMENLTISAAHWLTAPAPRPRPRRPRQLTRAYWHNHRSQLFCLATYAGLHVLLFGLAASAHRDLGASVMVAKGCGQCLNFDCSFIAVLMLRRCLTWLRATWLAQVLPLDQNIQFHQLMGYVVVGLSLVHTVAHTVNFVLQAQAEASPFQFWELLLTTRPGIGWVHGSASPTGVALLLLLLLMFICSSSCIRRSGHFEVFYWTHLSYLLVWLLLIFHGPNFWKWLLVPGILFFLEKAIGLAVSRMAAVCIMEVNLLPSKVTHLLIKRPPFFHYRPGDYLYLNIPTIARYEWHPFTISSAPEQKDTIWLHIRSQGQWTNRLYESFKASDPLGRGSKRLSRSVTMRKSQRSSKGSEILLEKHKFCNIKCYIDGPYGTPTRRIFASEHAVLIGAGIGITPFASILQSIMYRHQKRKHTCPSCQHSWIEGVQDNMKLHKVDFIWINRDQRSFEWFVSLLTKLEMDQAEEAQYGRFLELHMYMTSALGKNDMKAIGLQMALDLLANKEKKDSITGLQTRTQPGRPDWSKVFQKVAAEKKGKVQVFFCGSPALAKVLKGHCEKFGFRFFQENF
Compound,composite z-score [1],z-score [2],z-score [3],z-score [4],z-score [5],composite z-score [6],composite z-score [7],composite z-score (Torsin-1A (Homo sapiens) [8]),composite z-score (Torsin-1A (Homo sapiens) [9]),composite z-score [10],z-score [11],composite z-score [12],z-score [13],z-score [14],z-score [15],z-score [16],z-score [17],z-score [18],z-score [19],z-score [20]
COc1ccc([Si](C)(C)[C@@H]2[C@@H](CC(=O)N3Cc4ccccc4C[C@H]3CO)O[C@]3(C(=O)N(Cc4ccc(N5CCC5=O)cc4)c4ccccc43)[C@H]2C)cc1,0.159,-3.32 (inactive),-1.1 (inactive),0.409 (inactive),-0.448 (inactive),0.673,-0.167,-0.191,0.585,1.74,0.238 (inactive),0.0253,5.02 (inactive),1.31 (inactive),0.538 (inactive),1.14 (inactive),0.0933,0.669 (inactive),0.841 (inactive),2.36
CCOC(=O)C=Cc1cc(F)ccc1O,0.139,-4.58 (inactive),-0.557 (inactive),0.276 (inactive),-0.804 (inactive),0.761,0.0705,0.165,0.448,-0.587,-1.38 (inactive),0.0355,16.6 (active),-0.347 (inactive),0.782 (inactive),-1.23 (inactive),0.684,-4.77 (inactive),-3.25 (inactive),-4.14
C=CCC(OC(C)=O)[C@@H]1[C@@H](N(Cc2ccc(-c3ccccc3)cc2)C(=O)c2ccc(C)cc2)c2cc(OCCCO)ccc2N1C(=O)Cc1ccc2ccccc2c1 (stereo not given in full),-0.0632,-0.889 (inactive),-0.0727 (inactive),1.66 (inactive),-0.515 (inactive),0.129,-0.0986,0.0508,-0.577,1,2.43 (inactive),-0.0011,-0.0828 (inactive),-0.66 (inactive),-1.45 (inactive),-0.938 (inactive),1.23,-1.68 (inactive),0.934 (inactive),1.62
COC(=O)C1=CC(CCCO)=CC(C)N(Cc2cccc(OC(F)(F)F)c2)C=C1C(=O)OC (stereo not given),0.145,-1.07 (inactive),-0.117 (inactive),-0.168 (inactive),0.308 (inactive),0.747,-0.001,-0.148,0.47,-0.681,-0.0692 (inactive),0.248,2.3 (inactive),0.192 (inactive),0.983 (inactive),0.5 (inactive),-0.334,0.159 (inactive),-0.317 (inactive),0.859
C=C(COC)C(=O)CC[C@@H](OC(=O)c1cccnc1)c1ccccc1OCCO,0.125,-3.79 (inactive),0.291 (inactive),19.7 (active),16.4 (active),-0.126,0.0355,0.882,1.14,0.786,0.0001 (inactive),-0.106,21.2 (active),2.88 (inactive),0.793 (inactive),0.65 (inactive),-0.347,-2.12 (inactive),-0.369 (inactive),-1.4
CC(C)CCC[C@@H](C)[C@H]1CC[C@@]2(C)C3=C(CC[C@]12C)[C@@]1(C)CC[C@H](OC(=O)c2ccccc2)C(C)(C)C1CC3 (stereo not given in full),0.0964,-1.16 (inactive),-1.65 (inactive),0.581 (inactive),-0.653 (inactive),0.18,-0.178,0.316,0.171,0.364,2.94 (inactive),0.0939,-0.44 (inactive),-0.47 (inactive),-0.414 (inactive),-1.26 (inactive),1.64,-0.898 (inactive),0.288 (inactive),0.465
COc1ccc(C(O)C2C=CC3C(=O)N(c4ccccc4)C(=O)C3N2Nc2ccc(C(C)C)cc2)c2ccccc12 (stereo not given),0.295,0.0927 (inactive),-1.88 (inactive),0.632 (inactive),-0.557 (inactive),1.92,0.216,0.724,1.01,-0.328,-0.534 (inactive),0.4,1.68 (inactive),1.35 (inactive),0.155 (inactive),1.27 (inactive),-1.09,0.373 (inactive),-2.59 (inactive),-3.17
Cc1c(NC(=O)/C(C#N)=C/c2ccccc2Cl)c(=O)n(-c2ccccc2)n1C,0.27,-2.11 (inactive),-0.543 (inactive),-0.321 (inactive),-1.21 (inactive),1.73,-0.0195,0.461,0.159,0.0651,1.32 (inactive),-0.296,0.471 (inactive),-1.52 (inactive),-0.945 (inactive),-1.34 (inactive),1.22,-3.65 (inactive),-0.56 (inactive),0.29
NC(=O)[C@H]1[C@@H]2C(=O)O[C@@H](c3ccccc3)[C@@H](c3ccccc3)N2[C@@H](c2ccc(O)cc2)[C@]12C(=O)Nc1ccc(C#CC3=CCCCC3)cc12,-0.0856,-3.73 (inactive),0.363 (inactive),0.478 (inactive),0.731 (inactive),0.185,-0.128,0.509,0.721,1.19,-1.35 (inactive),0.145,3.07 (inactive),1.45 (inactive),0.28 (inactive),1.4 (inactive),-0.425,1.18 (inactive),0.425 (inactive),0.563
